Experimental data: PubChem BioAssay AID488838 (National Center for Advancing Translational Sciences (NCATS), 2010)
Results filed as inconclusive are left out. Calls of active or inactive are those of the source. The call rests on the fitted dose curve; in most records, active means well fitted inhibition curve with a large enough effect; inconclusive means small, poorly fitted or top-dose-only effect; inactive means flat fitted curve, though single readings scatter.

molecular target: Luciferin 4-monooxygenase (Photinus pyralis) (UniProt P08659); assay: Counterscreen Assay for Enhancers of SMN2 Splice Variant Expression: Interaction with Luciferase Reporter for Further Probe SAR; settings: purified firefly luciferase, luminescence, 5 min; series mostly up to 57.5 µM; activity change, negative = inhibition: at the top concentration
Sequence (P08659 whole entry, looked up, canonical isoform): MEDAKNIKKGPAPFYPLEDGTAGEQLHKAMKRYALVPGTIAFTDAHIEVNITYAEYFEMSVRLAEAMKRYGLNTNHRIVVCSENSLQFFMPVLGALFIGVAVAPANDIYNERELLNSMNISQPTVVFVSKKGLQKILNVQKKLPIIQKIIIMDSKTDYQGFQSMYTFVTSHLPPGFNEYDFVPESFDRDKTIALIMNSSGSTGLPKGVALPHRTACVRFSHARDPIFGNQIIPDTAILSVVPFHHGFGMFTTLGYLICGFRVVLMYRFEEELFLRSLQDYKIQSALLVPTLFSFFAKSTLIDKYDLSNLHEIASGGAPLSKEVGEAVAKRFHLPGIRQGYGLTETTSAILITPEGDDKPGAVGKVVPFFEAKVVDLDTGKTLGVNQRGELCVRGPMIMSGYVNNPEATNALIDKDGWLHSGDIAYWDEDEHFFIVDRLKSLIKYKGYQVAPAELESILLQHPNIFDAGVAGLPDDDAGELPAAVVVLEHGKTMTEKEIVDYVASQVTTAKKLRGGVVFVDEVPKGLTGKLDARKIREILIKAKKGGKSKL
Source text: NIH Chemical Genomics Center [NCGC] NIH Molecular Libraries Probe Production centers Network [MLPCN] MLPCN Grant: R03 MH084179-01 Assay Submitter (PI): Elliot Androphy NCGC Assay Overview: Spinal muscular atrophy (SMA) is caused by insufficient levels of the survival motor neuron protein SMN. The SMN locus on chromosome 5q13 contains two inverted copies of SMN called SMN1 and SMN2 which are 99% identical at the amino acid level. SMN1 is a fully functional protein and SMN2 skips exon 7 90% of the time. Skipping of exon 7 produces non-functional protein product. 10% of the SMN2 protein includes exon 7 and is fully functional. In the SMA disease state, mutations in the SMN1 locus are the cause of the disease state. Because only 10% of SMN2 is of the fully functional form, it is not sufficient to overcome the deficiency produced by the loss of the SMN1 product. A therapy that either increases the amount of SMN2 product made increases the inclusion of exon 7 has been proposed for the treatment of SMA. We have designed an assay to identify small molecules that can increase the amount of functional SMN2 product by appending a luciferase reporter gene after the native SMN2 gene, such that inclusion of exon 7 in the expressed product places the luciferase sequence in frame, thus generating functional luciferase enzyme. One potential source of false positives in the primary screening assay is stabilization of the reporter luciferase via direct binding. This assay attempts to identify such compounds by screening directly for luciferase activity in the absence of the cellular system.
NCGC Assay Protocol Summary: The primary screen utilizes a luciferase reporter gene assay, combining the promoter and splicing based cassettes in tandem with the major portion of the native SMN1 cDNA, and then transfected into HEK293 cells. Compounds that modulate luciferase signal presumably modulate expression of […]. In this assay, we utilize purified firefly luciferase in lieu of a cellular reporter to identify compounds interacting directly with luciferase in the primary screen. Sequence, Parameter, Value, Description (1) Reagent, 2.5 uL, Enzyme in buffer (note A) (2) Compound, 23 nL, From stock solutions (3) Time, 5 minutes, Room temp (4) Reagent#2.5 ul, Luciferase detection reagent (note B) (5) Detector, 1 sec integrate, Luminescent read on Viewlux (note C) Sigma enzyme (1 mg) considered to be MW 61,000 diluted in 357 ul assay buffer to 50 uM stock. A - Enzyme and buffer consists of 50 mM Tris-acetate pH 7.6, 10 mM Mg acetate 0.05% BSA, 0.01% Tween and 5 nM firefly luciferase B - Detection reagent = britelite plus diluted 1:10 in PBS C - Viewlux settings were 1 second integration medium sensitivity Keywords: Spinal muscular atrophy, SMA, SMN2, high throughput screening, MLSMR, MLPCN, NIH Roadmap, qHTS and NCGC

Compound | activity change, negative = inhibition | Potency
NC(=O)C1CCN(c2nccc(-c3ccc4c(c3)OCCCO4)n2)CC1 | -29.5% (inactive) | 
Nc1nc(N)c2c(OCC3CCN(Cc4ccccc4F)CC3)cccc2n1 | -16.4% (inactive) | 
COc1ccc(-c2cnc(N3CCC(C(N)=O)CC3)s2)cc1OC | -15.6% (inactive) | 
O=C(Nc1ccccc1)C1CCN(c2ncc(-c3ccc4c(c3)OCCCO4)s2)CC1 |  | 4.01 µM (active)
CC(C)(C)OC(=O)NC1CCN(c2nc(-c3ccc(Br)cc3)cs2)CC1 | -14.5% (inactive) | 
CN(C)C(=O)C1CCN(c2nc(-c3ccc(Br)cc3)cs2)CC1 |  | 8 µM (active)
O=C(O)C1CCN(c2ncc(-c3ccc4c(c3)OCCCO4)s2)CC1 |  | 0.005 µM (active)
NC(=O)C1CCN(c2ncc(-c3ccc(Cl)cc3)s2)CC1 |  | 10.1 µM (active)
CCOC(=O)C1CCN(c2ncc(-c3ccc4c(c3)OCCCO4)s2)CC1 |  | 8 µM (active)
NC(=O)C1CCN(c2ncc(Br)cn2)CC1 | -12.9% (inactive) | 
CN(C)c1cccc(-c2nccc(N3CCC(C(N)=O)CC3)n2)c1 | -19.7% (inactive) | 
NC(=O)C1CCN(c2nc(-c3ccc4c(c3)OCO4)cs2)CC1 |  | 28.4 µM (active)
NC(=O)C1CCN(c2nnc(-c3ccc4c(c3)OCCCO4)s2)CC1 |  | 3.57 µM (active)
NC(=O)C1CCN(c2nc(-c3ccc4c(c3)OCCCO4)cs2)CC1 |  | 0.897 µM (active)
Brc1ccc(-c2csc(N3CCNCC3)n2)cc1 | -8.89% (inactive) | 
CN(C)c1cccc(-c2cnc(N3CCC(c4ncc[nH]4)CC3)s2)c1 |  | 20.1 µM (active)
CN(C)c1cccc(-c2cnc(N3CCC(C(N)=O)CC3)nc2)c1 |  | 11.3 µM (active)
COc1cccc(-c2csc(N3CCC(C(N)=O)CC3)n2)c1 |  | 25.3 µM (active)
NC(=O)C1CCN(c2nc(-c3ccccc3Cl)cs2)CC1 | -28.1% (inactive) | 
NC(=O)C1CCN(c2ncc(-c3ccc4c(c3)OCO4)s2)CC1 |  | 3.18 µM (active)

Compound | activity change, negative = inhibition | Potency
N#Cc1ccc(-c2csc(N3CCC(C(N)=O)CC3)n2)cc1 | -17.5% (inactive) | 
O=C(O)C1CCN(c2nc(-c3ccc(Br)cc3)cs2)CC1 |  | 1.42 µM (active)
NC(=O)C1CCN(c2nc(-c3ccc(OC(F)(F)F)cc3)cs2)CC1 | -19.4% (inactive) | 
CC(C)Oc1cccc(-c2cnc(N3CCC(C(N)=O)CC3)s2)c1 |  | 0.8 µM (active)
c1c[nH]c(C2CCN(c3ncc(-c4ccc5c(c4)OCCCO5)s3)CC2)n1 |  | 10.1 µM (active)
CN(C)c1cccc(-c2ncnc(N3CCC(C(N)=O)CC3)n2)c1 | -22.2% (inactive) | 
CCOc1ccc(-c2csc(N3CCC(C(N)=O)CC3)n2)cc1 | -29.5% (inactive) | 
CC(=O)N1CCN(c2nc(-c3ccc(Br)cc3)cs2)CC1 |  | 0.8 µM (active)
CC(=O)NC1CCN(c2nc(-c3ccc(Br)cc3)cs2)CC1 | -15.6% (inactive) | 
O=C(C1CCN(c2nc(-c3ccc(Br)cc3)cs2)CC1)N1CCNCC1 | 9.84% (inactive) | 
NC(=O)C1CCN(c2ncc(Br)s2)CC1 | -22.6% (inactive) | 
Cc1ccc(-c2cnc(N3CCC(C(N)=O)CC3)s2)cc1 |  | 5.05 µM (active)
NC(=O)C1CCN(c2nccc(Cl)n2)CC1 | -14.5% (inactive) | 
CN(C)c1cccc(-c2cnc(N3CCC(C(N)=O)CC3)s2)c1 |  | 0.635 µM (active)
NC(=O)C1CCN(c2ncc(-c3ccc4c(c3)OC(F)(F)O4)s2)CC1 |  | 16 µM (active)
O=C(c1ccccc1)N1CCN(c2nc(-c3ccc(Br)cc3)cs2)CC1 | -22.2% (inactive) | 
COc1ccccc1-c1csc(N2CCC(C(N)=O)CC2)n1 | -21.1% (inactive) | 
CS(=O)(=O)c1ccc(-c2csc(N3CCC(C(N)=O)CC3)n2)cc1 | -17.5% (inactive) | 
COc1cc(-c2csc(N3CCC(C(N)=O)CC3)n2)cc(OC)c1OC | -11.5% (inactive) | 
CN(C)c1cccc(-c2cc(N3CCC(C(N)=O)CC3)ncn2)c1 | -20% (inactive) | 
